# Assay results: PubChem BioAssay (NCI)
# Compounds without any hit were thinned out: in the full panel of roughly 83,000, 20% have a hit.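 For each line, cells grew in 96-well plates with the test compound present at a single concentration for 48 hours.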 Values without a mark were called inactive. Activity calls are given as the source filed them. How the source made its calls: active means growth percent below 10; inactive means the rest.
# Legend:
# Test in all cases: NCI-60 one-dose screen, 48 h (100 = growth as untreated, 0 = no growth, -100 = all killed)
# Conditions in all cases: 10 µM unless noted
# SK-MEL-2 melanoma = system: SK-MEL-2 melanoma
# EKVX NSCLC = system: EKVX NSCLC
# SN12C renal = system: SN12C renal
# UO-31 renal = system: UO-31 renal
# TK-10 renal = system: TK-10 renal
# ACHN renal = system: ACHN renal
# CAKI-1 renal = system: CAKI-1 renal
# A498 renal = system: A498 renal
# CCRF-CEM leukemia = system: CCRF-CEM leukemia
# MOLT-4 leukemia = system: MOLT-4 leukemia
SMILES,growth (SK-MEL-2 melanoma),growth (EKVX NSCLC),growth (SN12C renal),growth (UO-31 renal),growth (TK-10 renal),growth (ACHN renal),growth (CAKI-1 renal),growth (A498 renal),growth (CCRF-CEM leukemia),growth (MOLT-4 leukemia)
O=C1C2=C(C(=O)c3c(O)ccc(O)c31)N(c1cccnc1)Cc1ccccc1O2,-42.6% (active),2.08% (active),-43.8% (active),-83.5% (active),-99.2% (active),-85.4% (active),-96.2% (active),99%,-1.32% (active),-18.5% (active)
Cc1sc2nc(CSc3nnc(-c4ccco4)o3)[nH]c(=O)c2c1C,96.4%,110%,114%,106%,189%,93.8%,99.9%,110%,64.3%,48.7%
COc1cc(-c2csc(NC(=O)c3cc(C(F)(F)F)cc(C(F)(F)F)c3)n2)cc(OC)c1OC,21.5%,9.17% (active),25.3%,21.3%,33%,36.1%,43.2%,11.1%,29.3%,20.5%
Cc1ccc2c(c1)C(C)Cc1c(N(C)C)ncnc1N2C (stereo not given),30%,27.2%,44.9%,59.1%,14.1%,53.3%,35.2%,-9.12% (active),21.4%,30.6%
CC(=O)/C=C/c1cc2cc(Cl)ccc2[nH]c1=O,87.9%,89.3%,77%,77.5%,95.5%,92%,87%,90.2%,69%,87.1%
Cc1c(C2=NNC(c3ccc4c(c3)OCO4)C2)[n+]([O-])c2ccccc2[n+]1[O-] (stereo not given),81.4%,91.5%,108%,84.6%,183%,108%,107%,94.7%,97.7%,105%
CC/C=C\C[C@H](O)C/C=C1/C(=O)C(Cl)=C[C@@H]1C/C=C\CCCC(=O)OC,-21% (active),-63.2% (active),-51.7% (active),-94.5% (active),-34.2% (active),-43.6% (active),13.2%,1.86% (active),-3.78% (active),-6.11% (active)
O=c1cc(C2NCCc3c2[nH]c2ccccc32)c2c(ccc3ccccc32)o1 (stereo not given),36.2%,75.3%,87.5%,26.2%,71.7%,31.7%,15.5%,46.3%,77.8%,75.1%
C=C1C(=O)O[C@H]2[C@H]1CC/C(Cn1cc(-c3ccccc3C(F)(F)F)nn1)=C\CC[C@@]1(C)O[C@@H]21,-42.2% (active),-78.6% (active),-35.3% (active),-94.5% (active),-50.1% (active),-85.4% (active),-48.8% (active),25.9%,-28.5% (active),-11.7% (active)
Cc1ccc(-c2csc3nc(C)c(CCCl)c(=O)n23)cc1,94.5%,76.8%,101%,70.4%,113%,99%,88%,104%,104%,85.6%
O=C1CCCCC=C1C[N+](=O)[O-],102%,103%,95.7%,53.5%,107%,75.8%,76%,117%,54.2%,42.5%
CCn1cc(C2NC(=O)c3cc(F)ccc3N2)c2cccc(Cl)c21 (stereo not given),17.5%,37.6%,29.8%,42.6%,50.4%,33.5%,34%,-11.4% (active),5.2% (active),10.8%
Cc1cnc(NC(=O)C(Cc2ccccc2)NC(=O)c2ccccc2)s1 (stereo not given),43.2%,78.5%,76.1%,26.7%,79.2%,68%,92.4%,92.6%,81.3%,40.8%
Cc1oc2ncnc(Nc3ccccc3)c2c1C(=O)NCCO,113%,97.6%,93.2%,87.7%,122%,91.8%,90.8%,78.2%,97.4%,-0.282% (active)
C=C1C(=O)O[C@H]2[C@H]1CC/C(Cn1cc(-c3ccc(N)cc3)nn1)=C\CC[C@@]1(C)O[C@@H]21,41.9%,-19.9% (active),-7.63% (active),-74.3% (active),17.9%,3.22% (active),16.7%,44.1%,-17.7% (active),5.77% (active)
O=C1CCC(=O)N1Cc1ccccc1,95.1%,97.3%,104%,98.1%,92.2%,101%,94.2%,85.8%,108%,101%
COc1ccc2c(c1)NC(=O)CN2c1nc(NC2CC2)nc2ccccc12,25.7%,27.8%,39.1%,28.7%,23.6%,24.9%,32.9%,-12.8% (active),31.7%,33.9%
c1ccc2c(c1)Oc1ccccc1C2C1c2ccccc2Oc2ccccc21,92.6%,84.9%,101%,73.5%,93.4%,87.7%,74.5%,91.8%,98.3%,79.5%
CSc1ccccc1C#C/C=C\C#Cc1ccccc1N1CCCCC1=O,70.8%,91.5%,98.3%,34.6%,151%,97.7%,95%,107%,60%,104%
C[N+](C)(C)c1ccc(CC2c3ccccc3-c3ccccc32)cc1,81.5%,71.2%,21.3%,90.9%,93.3%,99.9%,86.8%,70.5%,69.9%,76.4%
CCN(CC)CCC(=O)c1cccc2ccccc12,114%,100%,102%,87.6%,109%,98.8%,90.7%,101%,100%,102%
CCOC(=O)c1cc(/C(=N\O)c2cc(OC)c(OC)c(OC)c2)n2cc(C)cc(C)c12,2.79% (active),37.7%,30.3%,48.7%,26.7%,10.5%,37.1%,-6.21% (active),9.43% (active),9.33% (active)
CCC(c1ccc(OC)cc1)C(CC)c1ccc(OCC[N+](C)(C)C)cc1 (stereo not given),94%,81.1%,34.1%,82.2%,76.4%,91%,99.2%,93.2%,58.8%,51.8%
Cc1ccc2nc(SCn3nnc4ccccc4c3=O)[nH]c2c1,69.5%,97.1%,108%,73.8%,196%,105%,93.5%,108%,102%,71.2%
O=C1CCCCN1CCCCC#Cc1ccccc1C#Cc1ccc([N+](=O)[O-])cc1,5.87% (active),74.8%,67.4%,7.05% (active),80.6%,34%,58.4%,59.7%,21.4%,18.7%
CCOC(=O)CC/C(C)=N\Nc1ccc([N+](=O)[O-])cc1,58.8%,51.9%,77.6%,30.3%,58.2%,36.8%,40.6%,85.1%,41.7%,35.4%
COc1ccc(C2NC3=C(CCCC3)C(C#N)(C#N)C2(C#N)C#N)cc1 (stereo not given),98.8%,88.2%,88.7%,75.7%,79.7%,37.1%,78%,111%,7.38% (active),9.29% (active)
COc1cc2c(cc1OCCCCn1c(-c3cc(=O)c4ccccc4o3)nc3ccccc31)N=C[C@@H]1CCCN1C2=O,26.7%,129%,102%,35.8%,157%,93.1%,82.8%,121%,49.4%,82.4%
